Rows were chosen to be rich in hits. Some 3.5% of all compounds tested hit in one or more screens of this group.
MITF inh: blocks human microphthalmia-associated transcription factor; O75030; AlphaScreen MITF homodimerization, bead proximity signal; inhibition, % at 2.6 µM; actives 0.91% (n = 650,000); in the data active = inhibition above about 50%
GPR151 ag: activates the human receptor GPR151; PathHunter beta-arrestin GPR151 cells, luminescence; activation, % at 11.2 µM; actives 1% (n = 650,000); AID 1508602; in the data active = activation above about 4.9%
Target sequence (Q8TDV0 whole entry, looked up): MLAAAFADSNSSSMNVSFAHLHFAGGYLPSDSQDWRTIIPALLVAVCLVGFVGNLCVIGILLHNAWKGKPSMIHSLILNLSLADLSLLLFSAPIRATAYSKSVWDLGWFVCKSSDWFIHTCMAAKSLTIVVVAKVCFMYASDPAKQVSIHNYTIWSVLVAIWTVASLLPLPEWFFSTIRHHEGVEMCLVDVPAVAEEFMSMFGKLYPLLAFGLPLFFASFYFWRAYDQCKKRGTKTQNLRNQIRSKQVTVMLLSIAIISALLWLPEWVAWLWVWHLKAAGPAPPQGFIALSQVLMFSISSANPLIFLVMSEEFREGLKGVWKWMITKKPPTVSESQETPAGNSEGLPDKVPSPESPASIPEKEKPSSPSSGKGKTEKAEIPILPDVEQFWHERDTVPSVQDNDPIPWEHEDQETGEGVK
FBW7 act: human FBW7 E3 ligase activation, primary screen; AlphaScreen FBW7–phospho-cyclin E peptide binding, activator screen; normalized activity (activation), % at 26.1 µM; actives 0.13% (n = 650,000); AID 1259310; in the data active = normalized activity above about 1.9%;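 note: purified mutant Fbw7 with reduced substrate affinity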
TEAD-YAP block: TEAD-YAP interaction inhibition. HEK-TIYL cells, TEAD-Gal4/YAP UAS-luciferase luminescence. inhibition, % at 9.12 µM. actives 1.4% (n = 640,000). AID 1259422; in the data active = inhibition above about 32%
MITF confirm: confirmation of human MITF inhibitors | inhibition, % at 2.6 µM | shares compounds with MITF inh | AlphaScreen MITF homodimerization, biotin/His-MITF beads | actives 16% (n = 4,700);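 active = inhibition above a cutoff derived from the DMSO control wells, cut at about 28% in these data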;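 note: inhibitors lower the bead chemiluminescence by keeping MITF from dimerizing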
AlphaScreen intf2: optically interferes with AlphaScreen signal | shares compounds with MITF inh | LysRS AlphaScreen counterscreen, signal interference, triplicate | inhibition, % at 2.6 µM | actives 7.6% (n = 4,700);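 active = inhibition above a cutoff derived from the DMSO control wells, cut at about 30% in these data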
Numbers stand for hits.

Results for CC1CCCC(N2CCN(Cc3cccc([N+](=O)[O-])c3)CC2)C1 (stereo not given) ?
MITF inh: 75; GPR151 ag: inactive; FBW7 act: inactive; TEAD-YAP block: inactive; MITF confirm: inactive; AlphaScreen intf2: inactive

What do the screens show for `CCN(CC)S(=O)(=O)c1cccc(-c2cn3cccnc3n2)c1`?
MITF inh: inactive; GPR151 ag: inactive; FBW7 act: inactive; TEAD-YAP block: inactive

How did COc1ccc(C(=O)n2nc(-c3ccco3)nc2N)cc1 do in these assays?
MITF inh: 80; GPR151 ag: inactive; FBW7 act: inactive; TEAD-YAP block: inactive; MITF confirm: 78; AlphaScreen intf2: 49

How did O=C(C1CC1)N1CCN(c2ccc(-c3ccccn3)nn2)CC1 do in these assays?
MITF inh: 121.8; GPR151 ag: inactive; FBW7 act: inactive; TEAD-YAP block: inactive; MITF confirm: 111.9; AlphaScreen intf2: 100.6

What do the screens show for `O=[N+]([O-])c1ccc(OCCCn2cncn2)cc1`?
MITF inh: inactive; GPR151 ag: inactive; FBW7 act: inactive; TEAD-YAP block: inactive

What do the screens show for `O=C(CNC(=O)c1ccccc1Br)N/N=C/c1cc(O)ccc1[N+](=O)[O-]`?
MITF inh: inactive; GPR151 ag: inactive; FBW7 act: inactive; TEAD-YAP block: inactive

How did CCc1ccccc1NC(=O)c1cc(-c2ccc(Cl)cc2)nc2ccccc12 do in these assays?
MITF inh: inactive; GPR151 ag: inactive; FBW7 act: inactive; TEAD-YAP block: inactive

How did CCOC(=O)C1(CCCc2ccccc2)CCN(C(=O)CSc2ncccn2)CC1 do in these assays?
MITF inh: inactive; GPR151 ag: inactive; FBW7 act: inactive; TEAD-YAP block: inactive

What do the screens show for `CCCCN(C)c1ncnc2scc(-c3ccccc3)c12`?
MITF inh: inactive; GPR151 ag: inactive; FBW7 act: inactive; TEAD-YAP block: inactive

What do the screens show for `O=C(CNCCC1=CCCCC1)Nc1ccccc1N1CCOCC1`?
MITF inh: 77; GPR151 ag: inactive; FBW7 act: inactive; TEAD-YAP block: inactive; MITF confirm: inactive; AlphaScreen intf2: inactive

Results for Clc1ccc(CN2CCCC(N3CCOCC3)C2)s1 (stereo not given) ?
MITF inh: inactive; GPR151 ag: inactive; FBW7 act: inactive; TEAD-YAP block: inactive

What do the screens show for `C=CCNCCOc1ccc(Br)cc1Cl`?
MITF inh: 56; GPR151 ag: inactive; FBW7 act: inactive; TEAD-YAP block: inactive; MITF confirm: inactive; AlphaScreen intf2: inactive

Results for O=C(Cc1ccccc1)n1nc(-c2cccnc2)nc1NCc1cccs1 ?
MITF inh: 57.5; GPR151 ag: inactive; FBW7 act: inactive; TEAD-YAP block: inactive; MITF confirm: inactive; AlphaScreen intf2: inactive

Results for CCCCCCNc1ccc([N+](=O)[O-])cc1[N+](=O)[O-] ?
MITF inh: inactive; GPR151 ag: inactive; FBW7 act: inactive; TEAD-YAP block: inactive

Results for O=C(COC(=O)Cc1cn2ccsc2n1)Nc1ccc2c(c1)C(=O)c1ccccc1C2=O ?
MITF inh: inactive; GPR151 ag: inactive; FBW7 act: inactive; TEAD-YAP block: inactive

Results for O=C(CN1CCCC1)Nc1ccccc1N1CCCCC1 ?
MITF inh: 62; GPR151 ag: inactive; FBW7 act: inactive; TEAD-YAP block: inactive; MITF confirm: inactive; AlphaScreen intf2: inactive

How did CCN1CCN(CCOc2ccc3ccccc3c2Cl)CC1 do in these assays?
MITF inh: 58; GPR151 ag: inactive; FBW7 act: inactive; TEAD-YAP block: inactive; MITF confirm: inactive; AlphaScreen intf2: inactive

How did N#CC1(C#N)C(c2cccnc2)C(C(=O)c2ccccc2)N2c3ncccc3C=CC21 (stereo not given) do in these assays?
MITF inh: 71; GPR151 ag: inactive; FBW7 act: inactive; TEAD-YAP block: inactive; MITF confirm: inactive; AlphaScreen intf2: inactive

What do the screens show for `Cn1c(=O)c2c(SCC(=O)Nc3nccs3)nc(-c3ccco3)nc2n(C)c1=O`?
MITF inh: inactive; GPR151 ag: inactive; FBW7 act: inactive; TEAD-YAP block: inactive

How did CCCCN(C)CCCNC(=O)CSCc1ccccc1Cl do in these assays?
MITF inh: 76; GPR151 ag: inactive; FBW7 act: inactive; TEAD-YAP block: inactive; MITF confirm: inactive; AlphaScreen intf2: inactive

What do the screens show for `O=[N+]([O-])c1cccc(C2=NN(c3nc(-c4ccc(S(=O)(=O)N5CCOCC5)cc4)cs3)C(c3ccc(F)cc3)C2)c1` (stereo not given)?
MITF inh: inactive; GPR151 ag: inactive; FBW7 act: inactive; TEAD-YAP block: inactive

How did CCOC(=O)COc1ccc(S(=O)(=O)Nc2ccc(Br)cc2)cc1 do in these assays?
MITF inh: inactive; GPR151 ag: inactive; FBW7 act: inactive; TEAD-YAP block: inactive

Results for O=c1[nH]c(CN(CCO)Cc2nc3sccc3c(=O)[nH]2)nc2sccc12 ?
MITF inh: 78.1; GPR151 ag: inactive; FBW7 act: inactive; TEAD-YAP block: inactive; MITF confirm: 46.5; AlphaScreen intf2: 100.3

Results for COc1ccc(N(C)C(=O)CCc2nc(-c3ccc(C)cc3)no2)cc1 ?
MITF inh: 56; GPR151 ag: inactive; FBW7 act: inactive; TEAD-YAP block: inactive; MITF confirm: inactive; AlphaScreen intf2: inactive

How did CC1CC(C)CN(S(=O)(=O)c2ccc(C(=O)Nc3sc4c(c3C(N)=O)CCCCC4)cc2)C1 (stereo not given) do in these assays?
MITF inh: 71.4; GPR151 ag: inactive; FBW7 act: inactive; TEAD-YAP block: inactive; MITF confirm: inactive; AlphaScreen intf2: inactive

Results for CN1CCN(CC(=O)Nc2c3c(nc4ccccc24)CCCC3)CC1 ?
MITF inh: 60.2; GPR151 ag: inactive; FBW7 act: inactive; TEAD-YAP block: inactive; MITF confirm: inactive; AlphaScreen intf2: inactive

How did Nc1nonc1C(=O)N/N=C\c1cc([N+](=O)[O-])c(Cl)cc1Cl do in these assays?
MITF inh: 67.2; GPR151 ag: inactive; FBW7 act: inactive; TEAD-YAP block: inactive; MITF confirm: inactive; AlphaScreen intf2: inactive

Results for CCOC(=O)CNS(=O)(=O)c1ccc2[nH]cc(C(=O)O)c(=O)c2c1 ?
MITF inh: 52; GPR151 ag: inactive; FBW7 act: inactive; TEAD-YAP block: inactive; MITF confirm: inactive; AlphaScreen intf2: inactive

Results for N#Cc1cc[n+](CC(=O)c2cccc([N+](=O)[O-])c2)cc1 ?
MITF inh: 63; GPR151 ag: inactive; FBW7 act: inactive; TEAD-YAP block: inactive; MITF confirm: inactive; AlphaScreen intf2: inactive

How did O=C(N/N=C/c1cccs1)c1cc2ccccc2cc1O do in these assays?
MITF inh: inactive; GPR151 ag: inactive; FBW7 act: inactive; TEAD-YAP block: inactive

What do the screens show for `c1ccc(C2CCC(NCCc3ccccn3)CC2)cc1` (stereo not given)?
MITF inh: 58.7; GPR151 ag: inactive; FBW7 act: inactive; TEAD-YAP block: inactive; MITF confirm: inactive; AlphaScreen intf2: inactive

What do the screens show for `CCc1ccccc1NC(=O)CN(C)C(=O)CN(C)Cc1ccccc1OC`?
MITF inh: 81; GPR151 ag: inactive; FBW7 act: inactive; TEAD-YAP block: inactive; MITF confirm: inactive; AlphaScreen intf2: inactive

How did CN(Cc1ccn[nH]1)C(=O)CC1C(=O)NCCN1Cc1ccc(F)c(F)c1 (stereo not given) do in these assays?
MITF inh: inactive; GPR151 ag: inactive; FBW7 act: inactive; TEAD-YAP block: inactive

How did Fc1ccccc1CSc1ccc2nnc(-c3ccccc3)n2n1 do in these assays?
MITF inh: inactive; GPR151 ag: inactive; FBW7 act: inactive; TEAD-YAP block: inactive

Results for Cc1ccc(CN2CCN(S(=O)(=O)c3ccccc3)CC2)cc1 ?
MITF inh: 71; GPR151 ag: inactive; FBW7 act: inactive; TEAD-YAP block: inactive; MITF confirm: inactive; AlphaScreen intf2: inactive

Compound activity deposited in PubChem by The Scripps Research Institute Molecular Screening Center.
